Source: PubChem (National Center for Advancing Translational Sciences (NCATS))
In the library only some 21% were active in any assay of this set; here they are far more common.
NS1 function inh: qHTS Assay for Inhibitors of Influenza NS1 Protein Function; 270,000 compounds, 0.4% hits; AID 2326, 2010; Potency, µM (doses to about 46.1 µM), without a hit: top-dose activity, positive = more growth; calls by dose curve; note: potency is the fitted concentration of half-maximal effect; actives are rising curves; nearly all actives have a fitted effect of over 50% in size
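Compounds were scored for reversing the slow growth caused by influenza A NS1 in S. cerevisiae, measured by optical density at 600 nm. Assay medium contained 2% galactose at pH 6.0; NS1-free yeast of the same strain were the positive control.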
Shiga inhibitor: A qHTS for Small Molecule Inhibitors of Shiga Toxin; Vero cells, Shiga toxin protein synthesis inhibition reporter; inhibition, % at 38.7 µM; 290,000 compounds, 9.2% hits; in the data active = inhibition mostly above about 28%, no sharp cut-off; inactive = mostly below about 43%; note: 0% is about no effect
Pf growth 96h: Primary qHTS for delayed death inhibitors of the malarial parasite plastid, 96 hour incubation; P. falciparum luciferase reporter growth, 96 h; Potency, µM (doses to about 28.7 µM), inactives show at the top dose activity change, negative = inhibition, actives largely listed as inhibitors; 320,000 compounds, 6.9% hits; AID 504834, 2011; note: potency is the fitted concentration of half-maximal effect; % is set by controls: 0 for no effect and ±100 for the full control effect
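P. falciparum expressing integrated firefly luciferase grown in erythrocytes (2% hematocrit, 0.05% parasitemia final) with compounds for 96 hours at 37 C, 5% CO2. Growth inhibition read as loss of luminescence after adding luciferase detection reagent.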
Pf growth 48h: Primary qHTS for delayed death inhibitors of the malarial parasite plastid, 48 hour incubation; P. falciparum luciferase growth in erythrocytes, 48 h; Potency, µM (series often up to 28.7 µM), without a hit: at the top dose activity change, negative = inhibition, actives largely listed as inhibitors; 310,000 compounds, 5.9% hits; AID 504832, 2011; note: potency is the fitted concentration of half-maximal effect; % is set by controls: 0 for no effect and ±100 for the full control effect
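Compounds are pin-transferred into medium, infected erythrocytes (2% hematocrit, 0.1% parasitemia final) are added, and plates sit one parasite generation at 37 C in 5% CO2. Detection reagent is then added and luminescence measured.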
Cycloheximide cs: Cycloheximide Counterscreen for Small Molecule Inhibitors of Shiga Toxin; cell reporter, cycloheximide protein synthesis inhibition counterscreen; max response, %; 300,000 compounds, 12% hits; in the data active = max response mostly above about 13%, no sharp cut-off; inactive = mostly below about 14%; note: read at 38.3 µM for the half of the compounds with a filed dose; 0% is about no effect
* marks the source's active call; other numbers are inactive results; i = inactive; ? = inconclusive; nt = no result shown; ! = not confirmed by another sample; [ ] = remark or other dose. Unless noted, calls come from the whole dose curve; as a rule, active = well fitted inhibition curve with a large enough effect; inconclusive = small, poorly fitted or top-dose-only effect, or another doubt; inactive = no such curve, though single readings can be large or run the other way.

SMILES	NS1 function inh	Shiga inhibitor	Pf growth 96h	Pf growth 48h	Cycloheximide cs
O=C(NCC1CCCO1)c1ccc(COc2ccccc2)o1 (configuration not stated)	nt	nt	3.6%	14.9%	nt
O=C(NNC1=Nc2cccc3cccc1c23)c1ccccc1Br	1.1%	-3.5	?	?	0.5
COc1cc(S(=O)(=O)Nc2ccccn2)ccc1F	-1.1%	1.3	19.1%	nt	-5.2
COc1ccc(-c2cc(C(=O)NNC(=O)c3csc(N4CCOCC4)n3)c3ccccc3n2)cc1OC	nt	nt	13.1µM*	?	nt
CCOC(=O)c1cc(-c2nnc(SCC(=O)Nc3ccc(F)cc3)o2)c(C)nc1C	-7.0%	-5.0	11.7µM*	nt	-2.4
O=C(Cn1ccc(NC(=O)OCc2ccccc2)nc1=O)NCCN1CCOCC1	nt	nt	-25.0%	28.4%	nt
CCOc1ccc(-c2[nH]ncc2Oc2ccccc2OC)c(O)c1	-139.2%	34.7	nt	8.28µM*	3.2
COc1cc(C(=O)NCc2nnc(SCC(=O)N3CCc4ccccc43)o2)cc(OC)c1OC	-3.2%	-2.1	152.9%	-16.5%	-1.2
CCCCc1ccc(N=N/C(C(=O)Nc2ccccc2OC)=C(/C)O)cc1	3.9%	7.2	0.1%	11.2%	-1.6
CC(=O)Nc1ccc(/C=N/N2CCCCC2)cc1	nt	116.3*	79.2%	255.0%	44.4*
Cc1ccc(-c2cc(=O)c3cc(C)ccc3[nH]2)cc1	5.8%	59.4*!	?	-6.1%	43.0*!
CC(=O)c1cccc(NC(=O)c2ccc(N(Cc3ccc(C)cc3)S(C)(=O)=O)cc2)c1	5.3%	9.4	?	nt	-1.0
Cc1ccccc1C(=O)Nc1nc(-c2cccnc2)cs1	5.0%	28.1	-26.7%	-3.6%	19.5*
Cc1c(C(=O)N(Cc2ccc(Cl)cc2)C2CCS(=O)(=O)C2)oc2ccccc12 (configuration not stated)	15.0%	-7.9	2.1%	13.1µM*	6.8
COc1ccc(N(C(=O)/C=C/c2ccc(OC)c(OC)c2)C2=CC3CCC(C2)N3C)cc1 (configuration not stated)	nt	-12.1	161.9%	?	-3.7
CCC(=O)N1CCCc2cc(S(=O)(=O)N3CCN(c4ccccc4F)CC3)ccc21	-1.6%	-1.1	-20.0%	nt	6.2
CC1CCN(C(=O)CSc2nnc(-c3cccnc3)o2)CC1	0.0%	-7.1	?	16.3%	-5.7
Oc1cc2c(cc1CN1CCN(c3ncccn3)CC1)OCO2	-9.6%	-10.7	10.3%	2.4%	1.0
Cc1nc2ccccn2c1-c1csc(Nc2cccc(C(=O)O)c2)n1	-0.5%	43.5	9.2%	22.3%	-6.6
CCN(CC)S(=O)(=O)c1ccc(OC)c(NC(=O)c2cccs2)c1	-6.0%	-14.2	i	?	-2.5
Cc1ccccc1N1CCN(C(=O)CN2C(=O)c3ccccc3C2=O)CC1	-9.3%	198.1*	nt	28.6%	38.3*
COC(=O)[C@@]1(Cc2ccc(OC)cc2)[C@@H]2C(=CC(=O)[C@H]2CC(=O)C(=O)N(C)C)CN1C(=O)c1ccccc1	-18.7%	-18.5	9.28µM*	14.7µM*	-4.9
O=C(Cc1ccc(S(=O)(=O)N2CCOCC2)s1)N1CCN(S(=O)(=O)c2cccc(Cl)c2)CC1	nt	nt	?	11.7µM*	nt
O=C(Cc1cnn(-c2ccccc2)c1)c1ccc(O)c(O)c1O	-88.7%	34.8	8.9%	nt	17.1*
COc1ccc(NC(=O)COC(=O)C2CC3C=CC2C3)cc1 (configuration not stated)	-1.7%	42.1*	72.7%	46.2%	19.9*
SMILES	NS1 function inh	Shiga inhibitor	Pf growth 96h	Pf growth 48h	Cycloheximide cs
CC(=O)c1c(C)[nH]c(C(=O)NC2=NCCS2)c1C	-5.3%	30.4*	19.7%	42.4%	16.7*
CCOc1ccccc1C1C2=C(COC2=O)Nc2cc3c(cc21)OCO3 (configuration not stated)	1.8%	-14.3	10.4µM*	?	-1.9
CCOC(=O)c1cnn(-c2cc(C)nc3c(-c4ccccc4)cnn23)c1N	-3.5%	18.8	48.7%	8.1%	16.0
CCOC(=O)NC(=O)CSc1nc(C)cc(C(F)(F)F)c1C#N	-1.3%	83.7*	-23.9%	-1.0%	31.0*
COc1cccc(NC(=O)NC2CCN(CC(=O)Nc3ccccc3[N+](=O)[O-])CC2)c1	-18.7%	-3.3	?	?	5.7
CCCn1nc(C(=O)N2CCN(S(=O)(=O)c3ccc(C)c(C)c3)CC2)c2ccccc2c1=O	nt	nt	?	11.7µM*	nt
Cc1ccc(NC(=S)NCCSc2ccc(Cl)cc2)cc1	nt	26.6	?	11.7µM*	-2.4
CCn1cnc2c(Nc3cc(F)cc(F)c3)nc(C#N)nc21	nt	nt	0.294µM*	0.828µM*	nt
COc1ccc(OC)c(C(=O)c2ccc(C(=O)c3cc(OC)ccc3OC)cc2)c1	3.9%	-16.7	nt	2.8%	-7.3
Cc1ccc(NC(=O)Cn2cnc3cc([N+](=O)[O-])ccc3c2=O)c(Cl)c1	5.0%	-5.2	-19.1%	?	0.8
Cc1ccc(N(C)S(=O)(=O)c2cccc(C(=O)Nc3nnc(C4CC4)s3)c2)cc1	nt	-8.5	-16.0%	23.7%	-1.9
CN1CCC[C@@H]1c1cccnc1.O=C(O)c1ccccc1O.O=C([OH2+])c1ccccc1O.O=C([OH2+])c1ccccc1O.[Mn]	-2.8%	nt	nt	nt	nt
Cc1ccc(C(=O)c2oc3ccccc3c2N)cc1	-7.4%	74.0*	1.2%	21.8%	20.4*
COc1cccc(Nc2ncnc3sccc23)c1	-17.1%	129.5*	166.4%	145.6%	23.4*
CCOC(=O)[C@@H]1[C@H]2COc3cc(OC)ccc3[C@@H]2N2C(=O)N(c3cccc(Cl)c3)C(=O)[C@]12C	13.7%	-2.7	?	?	-1.4
CC1Cc2nc(SCC(=O)NCC3CCCO3)n(C)c(=O)c2S1 (configuration not stated)	3.8%	-4.5	-15.8%	?	-3.3
CCOc1ccc(Nc2nc3ccccc3n3nnnc23)cc1	-1.1%	99.8*	?	nt	59.0*
O=C(O)Cc1cc(C(=O)Nc2ccc(Br)cc2)sc1-c1ccccc1	4.2%	-2.5	-12.9%	-8.6%	3.8
CCOC(=O)c1oc2cc(O)c(CC)cc2c(=O)c1-c1cscn1	nt	0.3	28.1%	5.3%	16.2
CC1=CC(C)(C)N(C(=O)CNC2CCCCC2)c2cc(C)ccc21	-2.6%	-12.0	?	9.28µM*	5.7
O=C(CSc1ccc(-c2ccccn2)nn1)Nc1cccc(F)c1	-104.9%	31.7*	?	-24.4%	41.6*
Cc1ccc(Nc2c(-c3ccccc3O)nc3ncccn23)cc1	5.4%	12.9	?	?	1.8
O=C(CNc1cc(S(=O)(=O)N2CCCC2)ccc1OCC(F)(F)F)Nc1cccc(C(F)(F)F)c1	?	-12.4	13.1µM*	?	3.0
Cc1ccc(S(=O)(=O)N(Cc2cccc(F)c2)C(=O)N2CCN(C)CC2)cc1	nt	nt	13.0%	3.7%	nt
Cc1cc(C)c2oc(=O)cc(CN3CCC(C)CC3)c2c1	4.9%	-1.4	?	10.4µM*	-0.7
